Measured values reported in PubChem BioAssay (NCATS).
Inconclusive results are not listed. Active and inactive are the calls of the source. The call rests on the fitted dose curve.

How the values were obtained:
[1] = qHTS drug screen for cell cycle checkpoint inhibitors in PARPi-resistant BRCA-mutant ovarian cancer cell lines. (AID 1963452); conditions: PEO1/OlaR viability, CellTiter-Glo luminescence, 96 h, stronger effect = lower value
Method in brief: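 PEO1, PEO4 and PEO1/OlaR ovarian cancer cells, 600 per well, exposed 96 h at 37C to a dilution series. Viability read by CellTiter-Glo luminescence, normalized to DMSO and empty wells; activity summarized as Z-AUC.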

[2] = qHTS for identification of novel therapeutic agents for treatment of microphthalmiaassociated transcription factor (MiT) renal cell carcinoma (RCC) (AID 1963991); conditions: CellTiter-Glo, 48 h, stronger effect = lower value
Method in brief: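 Three TFE3-fusion RCC cell lines (UOK109, UOK124, UOK145), 500 cells/well, were exposed to the 1912-compound MIPE 4.0 library for 48 hours at 37 C. Viability was read by CellTiter-Glo luminescence, normalised to DMSO (100%) and empty wells (0%), with 11-concentration curve fits.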

[3] = measured here: PEO1 parental Z-AUC
[4] = TFE3-RCC UOK109 viability, measured here: UOK109 Z-AUC
[5] = TFE3-RCC viability, measured here: UOK124 Z-AUC
[6] = TFE3-RCC viability, measured here: UOK145 Z-AUC

SMILES	Z-AUC [1]	Z-AUC [1, 3]	Z-AUC ([1]; measured here: PEO4 Z-AUC)	z-score [2, 4]	z-score [2, 5]	z-score [2, 6]
CO[C@@]12[C@H](COC(N)=O)C3=C(C(=O)C(C)=C(N)C3=O)N1C[C@@H]1N[C@@H]12	0.952 (inactive)	0.894	1.04			
O=S(=O)(c1cccc2cnccc12)N1CCCNCC1	-0.00128 (inactive)	-0.265	0.443			
C[C@@H]1CN(c2c(F)c(N)c3c(=O)c(C(=O)O)cn(C4CC4)c3c2F)C[C@H](C)N1	1.35 (inactive)	1.39	1.15	1.8	2.67	1.6
O=C(O)CSCC(=O)NC1CCSC1=O (stereo not drawn)	-0.00872 (inactive)	0.644	0.13	0.815	0.223	1.5
NS(=O)(=O)c1cc2c(cc1Cl)NC(C(Cl)Cl)NS2(=O)=O (stereo not drawn)	0.208 (inactive)	0.729	0.959	0.286	0.327	0.519
O=C(O)C1CCCN(CCC=C(c2ccccc2)c2ccccc2)C1 (stereo not drawn)	1.76 (inactive)	1.39	1.34			
Cc1ccc(S(=O)(=O)N[C@@H](Cc2ccccc2)C(=O)CCl)cc1	1.05 (inactive)	1.44	1.24			
Clc1ccccc1CN1CCc2sccc2C1	0.114 (inactive)	0.0683	0.329	0.71	0.609	0.692
COc1cc2ncnc(Nc3cccc(Cl)c3)c2cc1OC	0.0605 (inactive)	0.96	0.239			
OCc1ccc(-c2nn(Cc3ccccc3)c3ccccc23)o1	0.562 (inactive)	1.06	0.997			
CCN(CC)CCn1c(=O)c(Cc2ccc(OC)cc2)nc2ccccc21	0.658 (inactive)	1.23	1.19	0.411	0.577	0.628
CCC(=O)O[C@]1(C(=O)SCF)[C@H](C)C[C@H]2[C@@H]3C[C@H](F)C4=CC(=O)C=C[C@]4(C)[C@@]3(F)[C@@H](O)C[C@@]21C	-1.29 (inactive)	-0.0288	-0.807			
CCCCc1oc2ccc(NS(C)(=O)=O)cc2c1C(=O)c1ccc(OCCCN(CCCC)CCCC)cc1	0.47 (inactive)	-0.173	-0.237			
CCCOc1ccc(C(=O)OCCN(CC)CC)cc1N	1.6 (inactive)	1	0.987			
CCCCS(=N)(=O)CCC(N)C(=O)O (stereo not drawn)	-0.0852 (inactive)	0.0714	0.126	0.217	0.527	0.0952
CC(C)(C)NC(=O)[C@H]1CC[C@H]2[C@@H]3CC[C@H]4NC(=O)C=C[C@]4(C)[C@H]3CC[C@]12C	1.47 (inactive)	1.04	1.46			
CC(C)C1CCC(C(=O)N[C@H](Cc2ccccc2)C(=O)O)CC1 (stereo partly drawn)	1.31 (inactive)	1.43	0.601	0.399	0.0648	0.384
COC(c1ccccc1)(c1ccccc1)[C@H](Oc1nc(C)cc(C)n1)C(=O)O	1.02 (inactive)	1.24	1.24	1.16	0.918	0.706
CC(=O)CC(c1ccccc1)c1c(O)c2ccccc2oc1=O (stereo not drawn)	1.13 (inactive)	1.51	1.67	0.83	0.655	0.641
O=C(O)CCn1c2c(c3ccccc31)C[C@H](NS(=O)(=O)c1ccc(F)cc1)CC2	0.321 (inactive)	0.0173	0.558	0.68	0.798	0.766
Cn1c(=O)c2c(ncn2CC(O)CO)n(C)c1=O (stereo not drawn)	0.897 (inactive)	0.956	0.893	0.0441	0.351	0.429
Cc1c(-c2ccc(O)cc2)n(Cc2ccc(OCCN3CCCCCC3)cc2)c2ccc(O)cc12	1.04 (inactive)	0.798	0.376	0.552	0.408	0.653
CCOC(=O)[C@H](CCc1ccccc1)N[C@H]1CCc2ccccc2N(CC(=O)O)C1=O	-0.332 (inactive)	-0.731	-0.74			
COc1cc2nc(N3CCCN(C)CC3)nc(NC3CCN(Cc4ccccc4)CC3)c2cc1OC	0.899 (inactive)	0.933	0.922			
